# Laboratory results as given in PubChem BioAssay (EPA / NIEHS).
# Active and inactive are the calls of the source. Rule for the calls: active = hit-call score of the fitted dose curve at least 0.9, where 1 is the maximum; inactive = score below 0.9.
# Key:
# Conditions in all cases: mRNA level, 48 h; actives raise or lower the signal
# [1] = read-out: ABC Transporter (ABCB11), ABCB11 (gene 8647); assay: LTEA_HepaRG_ABCB11: Life Technologies and Expression Analysis (LTEA) Assay for ABC Transporter (ABCB11) using HepaRG (AID 2283463)
# Method in brief: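 Using HepaRG cultures held in 0.5% DMSO, chemicals were tested at half-log dilutions from 100 uM for 48 h. Induction or suppression of ABCB11 mRNA, normalized to ACTB, GAPDH and POLR2A, was fitted bidirectionally against vehicle.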
# [2] = read-out: ABC Transporter (ABCC2), ABCC2 (gene 1244); assay: LTEA_HepaRG_ABCC2: Life Technologies and Expression Analysis (LTEA) Assay for ABC Transporter (ABCC2) using HepaRG (AID 2283464)
# Method in brief: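 HepaRG cells were plated 48 h, switched to serum-free induction medium, then exposed in duplicate for 48 h to 8 concentrations (top 100 uM, half-log steps, 0.5% DMSO). ABCC2 mRNA was measured by qRT-PCR normalized to ACTB/GAPDH/POLR2A; bidirectional fitting versus DMSO.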
# [3] = read-out: Broad substrate specificity ATP-binding cassette transporter ABCG2 (Homo sapiens) (UniProt Q9UNQ0); assay: LTEA_HepaRG_ABCG2: Life Technologies and Expression Analysis (LTEA) Assay for ABC Transporter (ABCG2) using HepaRG (AID 2283465)
# Method in brief: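 Gene expression of ABCG2 in HepaRG liver cells is quantified by qRT-PCR following 48 h exposure across an eight-point series topping at 100 uM. Values come from bidirectional fitting relative to DMSO vehicle.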
# [4] = read-out: ATP-citrate lyase (ACLY), ACLY (gene 47); assay: LTEA_HepaRG_ACLY: Life Technologies and Expression Analysis (LTEA) Assay for ATP-citrate lyase (ACLY) using HepaRG (AID 2283466)
# Method in brief: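 ACLY expression changes in human HepaRG liver cells are quantified by qRT-PCR after 48 h exposure to test chemicals (maximum 100 uM, half-log steps). Values are fitted in both directions relative to 0.5% DMSO vehicle.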
# [5] = read-out: Peroxisomal acyl-coenzyme A oxidase 1 (ACOX1) gene, ACOX1 (gene 51); assay: LTEA_HepaRG_ACOX1: Life Technologies and Expression Analysis (LTEA) Assay for Peroxisomal acyl-coenzyme A oxidase 1 (ACOX1) gene using HepaRG (AID 2283467)
# Method in brief: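 Human HepaRG hepatic cultures, 48 h treatment with test chemicals up to 100 uM. ACOX1 expression read by qRT-PCR relative to 0.5% DMSO vehicle.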
# [6] = read-out: Alkaline Phosphatase, Placental (ALPP) gene, ALPP (gene 250); assay: LTEA_HepaRG_ALPP: Life Technologies and Expression Analysis (LTEA) Assay for Alkaline Phosphatase, Placental (ALPP) gene using HepaRG (AID 2283468)
# Method in brief: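 Differentiated human HepaRG cells were plated and cultured 48 h, then exposed in duplicate for 48 h in serum-free induction medium to eight half-log concentrations from 100 uM in 0.5% DMSO. ALPP mRNA was measured by TaqMan qRT-PCR, normalized to ACTB, GAPDH, POLR2A.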
# [7] = read-out: Bcl-2 (BAD) gene, BAD (gene 572); assay: LTEA_HepaRG_BAD: Life Technologies and Expression Analysis (LTEA) Assay for Bcl-2 (BAD) gene using HepaRG (AID 2283469)
# Method in brief: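 Activity values reflect up- or down-regulation of BAD mRNA in human HepaRG hepatic cells treated 48 h in serum-free medium, with eight-point half-log dosing capped at 100 uM and 0.5% DMSO vehicle.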
# [8] = read-out: Bcl-2 (BAX) gene, BAX (gene 581); assay: LTEA_HepaRG_BAX: Life Technologies and Expression Analysis (LTEA) Assay for Bcl-2 (BAX) gene using HepaRG (AID 2283470)
# Method in brief: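 qRT-PCR read-out of BAX mRNA, normalized to three housekeeping genes, after 48 h chemical exposure of human HepaRG cells in serum-free induction medium; eight-point half-log series, top 100 uM, 0.5% DMSO vehicle; bidirectional fit versus DMSO.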
# [9] = read-out: adenosine kinase (ADK) gene, ADK (gene 132); assay: LTEA_HepaRG_ADK: Life Technologies and Expression Analysis (LTEA) Assay for adenosine kinase (ADK) gene using HepaRG (AID 2283471)
# Method in brief: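 Differentiated HepaRG cells dosed 48 h in serum-free induction medium, 0.5% DMSO vehicle, eight half-log concentrations from 100 uM, in duplicate. ADK mRNA by TaqMan qRT-PCR normalised to ACTB, GAPDH, POLR2A; bidirectional fit versus DMSO.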
# [10] = read-out: Alpha-fetoprotein (AFP) gene, AFP (gene 174); assay: LTEA_HepaRG_AFP: Life Technologies and Expression Analysis (LTEA) Assay for Alpha-fetoprotein (AFP) gene using HepaRG (AID 2283472)
# Method in brief: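 qRT-PCR (Fluidigm TaqMan) readout of AFP transcript, normalized to three housekeeping genes, fitted bidirectionally against 0.5% DMSO baseline. HepaRG cells received chemicals for 48 h in serum-free induction medium, top concentration 100 uM, half-log steps.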
# [11] = read-out: BCL2L11 (gene 10018); assay: LTEA_HepaRG_BCL2L11: Life Technologies and Expression Analysis (LTEA) Assay for Bcl-2 (BCL2L11) gene using HepaRG (AID 2283473)
# Method in brief: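 Differentiated human HepaRG cells in serum-free induction medium were exposed in duplicate for 48 h to eight concentrations (top 100 uM, half-log steps, 0.5% DMSO). BCL2L11 mRNA was quantified by TaqMan qRT-PCR, normalized to ACTB/GAPDH/POLR2A, bidirectional fit versus DMSO.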
# [12] = read-out: Apolipoprotein A-V (APOA5) gene, APOA5 (gene 116519); assay: LTEA_HepaRG_APOA5: Life Technologies and Expression Analysis (LTEA) Assay for Apolipoprotein A-V (APOA5) gene using HepaRG (AID 2283474)
# Method in brief: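 Differentiated human HepaRG cells were exposed in duplicate for 48 h to eight half-log concentrations from 100 uM in 0.5% DMSO. APOA5 mRNA was quantified by TaqMan qRT-PCR, normalized to ACTB, GAPDH and POLR2A, and fitted bidirectionally against DMSO.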
# [13] = read-out: Apoptosis regulator Bcl-2 (Homo sapiens) (UniProt P10415); assay: LTEA_HepaRG_BCL2: Life Technologies and Expression Analysis (LTEA) Assay for Bcl-2 gene using HepaRG (AID 2283475)
# Method in brief: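 qRT-PCR read-out (Fluidigm TaqMan) of BCL2 transcript, normalised to three housekeeping genes, after 48 h chemical exposure of HepaRG cells; 8-point half-log series, top 100 uM, 0.5% DMSO vehicle. Gain or loss of signal fitted relative to DMSO baseline.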
# [14] = read-out: Bcl-2 (BID) gene, BID (gene 637); assay: LTEA_HepaRG_BID: Life Technologies and Expression Analysis (LTEA) Assay for Bcl-2 (BID) gene using HepaRG (AID 2283476)
# Method in brief: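 HepaRG, 48 h exposure, 8-pt half-log series, top 100 uM, 0.5% DMSO vehicle, duplicates. Readout: BID mRNA by TaqMan qRT-PCR; housekeeping-normalized; bidirectional curve fit vs DMSO baseline.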
# [15] = read-out: Caspase-3 (Homo sapiens) (UniProt P42574); assay: LTEA_HepaRG_CASP3: Life Technologies and Expression Analysis (LTEA) Assay for cysteine-aspartic acid protease (CASP3) using HepaRG (AID 2283477)
# Method in brief: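 Differentiated human HepaRG cells in serum-free induction medium were exposed 48 h to 8-point half-log concentrations from 100 uM (0.5% DMSO vehicle). CASP3 mRNA was measured by qRT-PCR, normalised to ACTB, GAPDH and POLR2A, with bidirectional fitting against DMSO.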
# [16] = read-out: Cytochrome P450 (CYP24A1), CYP24A1 (gene 1591); assay: LTEA_HepaRG_CYP24A1: Life Technologies and Expression Analysis (LTEA) Assay for Cytochrome P450 (CYP24A1) using HepaRG (AID 2283478)
# Method in brief: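 Differentiated HepaRG cells, pre-cultured 48 h, were exposed in duplicate for 48 h in serum-free induction medium to 8 half-log concentrations (top 100 uM, 0.5% DMSO). CYP24A1 mRNA was quantified by TaqMan qRT-PCR, normalized to ACTB/GAPDH/POLR2A, fitted bidirectionally versus DMSO.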
# [17] = read-out: Cytochrome P450 (CYP1A2), CYP1A2 (gene 1544); assay: LTEA_HepaRG_CYP1A2: Life Technologies and Expression Analysis (LTEA) Assay for Cytochrome P450 (CYP1A2) using HepaRG (AID 2283479)
# Method in brief: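 Differentiated human HepaRG cells in serum-free induction medium were exposed in duplicate for 48 h to 8-point half-log concentrations up to 100 uM in 0.5% DMSO. CYP1A2 mRNA measured by qRT-PCR, normalized to ACTB, GAPDH, POLR2A; bidirectional fit vs DMSO.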
# [18] = read-out: cysteine-aspartic acid protease (CASP8), CASP8 (gene 841); assay: LTEA_HepaRG_CASP8: Life Technologies and Expression Analysis (LTEA) Assay for cysteine-aspartic acid protease (CASP8) using HepaRG (AID 2283480)
# Method in brief: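 Concentration-response in duplicate up to 100 uM (half-log steps, 0.5% DMSO) on differentiated HepaRG cultures for 48 h. Expression change of CASP8 mRNA is determined by TaqMan qRT-PCR with housekeeping-gene normalization.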
# [19] = read-out: Cytochrome P450 (CYP2B6), CYP2B6 (gene 1555); assay: LTEA_HepaRG_CYP2B6: Life Technologies and Expression Analysis (LTEA) Assay for Cytochrome P450 (CYP2B6) using HepaRG (AID 2283481)
# Method in brief: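 Differentiated HepaRG cells, serum-free induction medium, exposed 48 h in duplicate to 8-point half-log concentrations from 100 uM in 0.5% DMSO. CYP2B6 mRNA by qRT-PCR, normalized to ACTB, GAPDH, POLR2A; bidirectional fit versus DMSO.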
# [20] = read-out: Cytochrome P450 2C19 (Homo sapiens) (UniProt P33261); assay: LTEA_HepaRG_CYP2C19: Life Technologies and Expression Analysis (LTEA) Assay for CYP2C19 using HepaRG (AID 2283482)
# Method in brief: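 Differentiated human HepaRG cells were exposed for 48 h in serum-free induction medium to 8 concentrations (top 100 uM, half-log steps, 0.5% DMSO). CYP2C19 mRNA was measured by qRT-PCR, normalized to ACTB/GAPDH/POLR2A, and fitted bidirectionally against DMSO.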
# Chain of Broad substrate specificity ATP-binding cassette transporter ABCG2 (Homo sapiens) (Q9UNQ0 whole entry, looked up): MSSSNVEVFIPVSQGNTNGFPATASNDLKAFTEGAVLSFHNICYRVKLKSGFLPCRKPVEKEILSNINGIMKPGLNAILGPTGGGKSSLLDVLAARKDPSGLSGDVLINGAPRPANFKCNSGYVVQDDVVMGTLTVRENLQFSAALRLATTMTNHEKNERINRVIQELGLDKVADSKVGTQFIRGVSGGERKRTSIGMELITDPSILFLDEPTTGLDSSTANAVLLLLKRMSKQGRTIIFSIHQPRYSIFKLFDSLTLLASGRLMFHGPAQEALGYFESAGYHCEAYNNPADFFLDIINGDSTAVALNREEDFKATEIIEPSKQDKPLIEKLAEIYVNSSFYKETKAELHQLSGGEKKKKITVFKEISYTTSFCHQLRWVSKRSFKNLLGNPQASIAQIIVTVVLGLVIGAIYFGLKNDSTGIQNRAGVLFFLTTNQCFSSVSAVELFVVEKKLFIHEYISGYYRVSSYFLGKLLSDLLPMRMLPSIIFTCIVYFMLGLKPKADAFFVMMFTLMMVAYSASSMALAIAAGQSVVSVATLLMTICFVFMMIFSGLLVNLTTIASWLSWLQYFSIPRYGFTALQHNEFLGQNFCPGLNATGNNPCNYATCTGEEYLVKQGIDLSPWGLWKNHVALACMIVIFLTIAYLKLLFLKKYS
# Chain of Caspase-3 (Homo sapiens) (P42574 whole entry, looked up): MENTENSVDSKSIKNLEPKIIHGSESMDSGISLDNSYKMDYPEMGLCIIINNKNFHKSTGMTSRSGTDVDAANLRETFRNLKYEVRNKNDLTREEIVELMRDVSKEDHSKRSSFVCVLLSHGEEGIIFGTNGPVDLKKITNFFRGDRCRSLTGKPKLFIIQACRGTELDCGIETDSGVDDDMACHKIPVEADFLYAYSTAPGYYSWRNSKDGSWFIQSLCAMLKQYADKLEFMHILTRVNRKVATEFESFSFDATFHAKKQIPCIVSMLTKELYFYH
# Chain of Apoptosis regulator Bcl-2 (Homo sapiens) (P10415 whole entry, looked up): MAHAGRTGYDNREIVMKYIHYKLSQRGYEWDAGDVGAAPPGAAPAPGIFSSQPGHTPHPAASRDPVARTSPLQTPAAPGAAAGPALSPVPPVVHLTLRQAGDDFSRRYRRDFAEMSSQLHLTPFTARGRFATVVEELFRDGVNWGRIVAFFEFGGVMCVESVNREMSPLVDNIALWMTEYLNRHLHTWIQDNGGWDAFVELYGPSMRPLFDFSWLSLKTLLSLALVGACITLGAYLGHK
# Chain of Cytochrome P450 2C19 (Homo sapiens) (P33261 whole entry, looked up): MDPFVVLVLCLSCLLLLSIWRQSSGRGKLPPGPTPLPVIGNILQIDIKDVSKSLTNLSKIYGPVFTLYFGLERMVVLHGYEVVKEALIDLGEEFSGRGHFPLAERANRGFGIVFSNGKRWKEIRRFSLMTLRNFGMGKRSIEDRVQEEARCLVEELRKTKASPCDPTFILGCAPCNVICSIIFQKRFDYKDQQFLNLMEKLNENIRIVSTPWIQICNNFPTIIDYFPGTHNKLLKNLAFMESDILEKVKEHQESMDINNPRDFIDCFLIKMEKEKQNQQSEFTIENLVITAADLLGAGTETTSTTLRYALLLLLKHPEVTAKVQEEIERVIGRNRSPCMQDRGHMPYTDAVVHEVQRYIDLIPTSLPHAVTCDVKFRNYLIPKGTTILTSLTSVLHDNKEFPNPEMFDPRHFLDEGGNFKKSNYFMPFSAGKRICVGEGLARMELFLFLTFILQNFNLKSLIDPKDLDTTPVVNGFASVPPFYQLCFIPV
compound,measurement,setting,value
COc1ccc(C(=CC(=O)N2CCOCC2)c2ccc(Cl)cc2)cc1OC,outcome,[1],inactive
same,AC50,[2],11 µM (active)
same,outcome,[3],inactive
same,outcome,[4],inactive
same,outcome,[5],inactive
same,outcome,[6],inactive
same,outcome,[7],inactive
same,outcome,[8],inactive
same,outcome,[9],inactive
same,outcome,[10],inactive
same,outcome,[11],inactive
same,outcome,[12],inactive
same,outcome,[13],inactive
same,outcome,[14],inactive
same,outcome,[15],inactive
same,outcome,[16],inactive
same,outcome,[17],inactive
same,outcome,[18],inactive
same,AC50,[19],0.00252 µM (active)
same,AC50,[20],10.4 µM (active)
CCOP(=O)(OCC)Oc1cc(C)nc(C(C)C)n1,outcome,[1],inactive
same,outcome,[2],inactive
same,outcome,[3],inactive
same,outcome,[4],inactive
same,outcome,[5],inactive
same,outcome,[6],inactive
same,outcome,[7],inactive
same,outcome,[8],inactive
same,outcome,[9],inactive
same,outcome,[10],inactive
same,outcome,[11],inactive
same,outcome,[12],inactive
same,outcome,[14],inactive
same,outcome,[15],inactive
same,outcome,[16],inactive
same,outcome,[17],inactive
same,outcome,[18],inactive
same,outcome,[19],inactive
S=C1NCCN1,outcome,[1],inactive
same,outcome,[2],inactive
same,outcome,[3],inactive
same,outcome,[4],inactive
same,AC50,[5],0.232 µM (active)
same,outcome,[6],inactive
same,outcome,[7],inactive
same,outcome,[8],inactive
same,AC50,[9],12.6 µM (active)
same,outcome,[10],inactive
same,outcome,[11],inactive
same,outcome,[12],inactive
same,outcome,[13],inactive
same,outcome,[14],inactive
same,outcome,[15],inactive
same,outcome,[16],inactive
same,outcome,[17],inactive
same,outcome,[18],inactive
same,AC50,[19],10.3 µM (active)
C[Si](Cn1cncn1)(c1ccc(F)cc1)c1ccc(F)cc1,AC50,[1],34.5 µM (active)
same,AC50,[2],50 µM (active)
same,AC50,[3],16.3 µM (active)
same,outcome,[4],inactive
same,AC50,[5],40.9 µM (active)
same,AC50,[6],50 µM (active)
same,AC50,[8],78.9 µM (active)
same,outcome,[9],inactive
same,AC50,[10],25.4 µM (active)
same,outcome,[11],inactive
same,AC50,[12],15.8 µM (active)
same,AC50,[14],50 µM (active)
same,outcome,[15],inactive
same,outcome,[16],inactive
same,AC50,[17],85.6 µM (active)
same,outcome,[18],inactive
same,AC50,[19],68.8 µM (active)
CCOP(=S)(OCC)OC(Cl)C(Cl)(Cl)Cl (centres undefined),outcome,[1],inactive
same,outcome,[2],inactive
same,outcome,[3],inactive
same,outcome,[4],inactive
same,outcome,[5],inactive
same,outcome,[6],inactive
same,outcome,[7],inactive
same,outcome,[8],inactive
same,outcome,[9],inactive
same,outcome,[10],inactive
same,outcome,[11],inactive
same,outcome,[12],inactive
same,outcome,[14],inactive
same,outcome,[15],inactive
same,outcome,[16],inactive
same,outcome,[17],inactive
same,outcome,[18],inactive
same,AC50,[19],24 µM (active)
Nc1nc(N)nc(NC2CC2)n1,outcome,[1],inactive
same,outcome,[2],inactive
same,outcome,[3],inactive
same,outcome,[4],inactive
same,outcome,[5],inactive
same,outcome,[6],inactive
same,outcome,[7],inactive
same,outcome,[8],inactive
same,outcome,[9],inactive
same,outcome,[10],inactive
same,outcome,[11],inactive
same,outcome,[12],inactive
same,outcome,[14],inactive
same,outcome,[15],inactive
same,outcome,[16],inactive
same,outcome,[17],inactive
same,outcome,[18],inactive
same,outcome,[19],inactive
CCCCOC(=O)c1ccccc1C(=O)O,outcome,[1],inactive
same,outcome,[2],inactive
same,outcome,[3],inactive
same,outcome,[4],inactive
same,outcome,[5],inactive
same,outcome,[6],inactive
same,outcome,[7],inactive
same,outcome,[8],inactive
same,outcome,[9],inactive
same,outcome,[10],inactive
same,outcome,[11],inactive
same,outcome,[12],inactive
same,outcome,[14],inactive
same,outcome,[15],inactive
same,outcome,[16],inactive
same,AC50,[17],32.8 µM (active)
same,outcome,[18],inactive
same,AC50,[19],10.2 µM (active)
same,outcome,[20],inactive
